In PubChem BioAssay (NCI):
The panel holds about 83,000 compounds, 20% with a hit somewhere; the sample as a whole holds those more often.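 Interpretation: 100, growth as untreated; towards 0, rising growth inhibition; 0, no net growth; 0 to -100, cell death. Compounds scoring below 10 were considered active.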 Unmarked numbers belong to inactive results. Active and inactive are the calls of the source.

How the values were obtained:
Test in all cases: NCI-60 one-dose screen, 48 h (100 = growth as untreated, 0 = no growth, -100 = all killed)
Details in all cases: 10 µM unless noted
[1] = system: NCI-H23 lung
[2] = system: NCI-H226 lung
[3] = system: NCI-H322M lung
[4] = system: HOP-62 NSCLC
[5] = system: NCI-H460 lung
[6] = system: HOP-92 NSCLC
[7] = system: NCI-H522 lung
[8] = system: A549/ATCC NSCLC
[9] = system: 786-0 renal
[10] = system: COLO 205 colon
[11] = system: DU-145 prostate
[12] = system: K-562 leukemia
[13] = system: MALME-3M melanoma
[14] = system: MDA-MB-231 breast
[15] = system: RXF 393 renal
[16] = system: SF-268 CNS
[17] = system: SF-295 CNS
[18] = system: SF-539 CNS
[19] = system: UACC-257 melanoma
[20] = system: M14 melanoma

Row | Structure (SMILES) | growth [1] | growth [2] | growth [3] | growth [4] | growth [5] | growth [6] | growth [7] | growth [8] | growth [9] | growth [10] | growth [11] | growth [12] | growth [13] | growth [14] | growth [15] | growth [16] | growth [17] | growth [18] | growth [19] | growth [20]
1 | Cc1ccc(-c2csc(NC(=O)CSc3nc(N)cc(N)n3)n2)cc1 | 42.7% | 96.3% | 87% | 50.9% | 78.6% | 89.3% | 54.6% | 62.7% | 72.2% | 50.8% | 77.2% | 20.1% | 57.9% | 67.5% | 92.1% | 73.6% | 50.2% | 76.9% | 79.9% | 67.8%
2 | O=C(CN1C(=O)S/C(=C\C(Cl)=C\c2ccccc2)C1=O)NC1CCS(=O)(=O)C1 (stereo not given) | 74.3% | 77.3% | 95.7% | 99.7% | 94.2% | 80.4% | 34.2% | 94.3% | 78.7% | 59% | 82.8% | 15.3% | 84.9% | 77% | 26.7% | 94.4% | 85.3% | 56.8% | 81.8% | 64%
3 | CCOC(=O)NC(=S)n1oc(=O)c2ccccc21 | 97.7% | 102% | 98.8% | 99.4% | 101% | 86.2% | 99.3% | 103% | 111% | 103% | 106% | 112% | 95.4% | 96.8% | 111% | 96.1% | 103% | 95.6% | 105% | 104%
4 | O=C(Nc1cc(Cl)ccc1O)c1ccccc1Nc1ccnc(C(F)(F)F)c1 | -5.07% (active) | 50.9% | 30.9% | 16.6% | 2.15% (active) | 49.1% | -6.22% (active) | 19.7% | 57.9% | 79.6% | 23.8% | 0.85% (active) | -0.18% (active) | 29.8% | 25.7% | 21.1% | 46.3% | 14.5% | 26.8% | 36%
5 | Cc1cccc(N=Nc2cccc(C)c2)c1 | 92.5% | 100% | 98.5% | 104% | 102% | 85.9% | 97.4% | 104% | 116% | 111% | 112% | 138% | 100% | 86.4% | 115% | 110% | 97.9% | 110% | 113% | 108%
6 | C/C=C1/CN(CCCCC)CC[C@H]1C(=O)c1cc2ccccc2[nH]1 | 85.1% | 92.9% | 86.6% | 85.5% | 97.3% | 52.3% | 88.1% | 100% | 99.9% | 98.9% | 99% | 69.6% | 91.4% | 88.5% | 94.1% | 89.8% | 94.5% | 98.9% | 108% | 90.2%
7 | COc1ccccc1S(=O)(=O)Nc1ccc2c3c(cc(CCC(=O)NCCCCNc4cccc5c4C(=O)N(C4CCC(=O)NC4=O)C5=O)cc13)C(=O)N2C (stereo not given) | 70.3% | -0.85% (active) | -3.45% (active) | 2.74% (active) | 97.8% | -10.7% (active) | 26.2% | 56.1% | 20.4% | 2.62% (active) | 75.9% | 17.4% | -29% (active) | -33.3% (active) | -14.4% (active) | 11.9% | 47.6% | 31.3% | 71.7% | 36%
